Test results from PubChem BioAssay (Tox21).
Activity calls are given as the source filed them. Unless noted, calls come from the whole dose curve; as a rule, active = well fitted curve in the direction sought with a large enough effect in the repeat runs; inconclusive = weak or mixed curves; inactive = no such curve, though single readings can be large; an effect the other way counts as inactive or inconclusive.

What was measured:
[1] = target: Estrogen receptor (Homo sapiens) (UniProt P03372); experiment: qHTS assay to identify small molecule antagonists of the estrogen receptor alpha (ER-alpha) signaling pathway (AID 743069; active = well fitted curve in the direction sought with a large enough effect in the signal ratio in the repeat runs, not every such curve was filed as active; inconclusive = weak or mixed curves, or effect the other way; inactive = no such curve, though single readings can be large or run the other way; the % refers to the signal ratio; note: potency is the fitted concentration of half-maximal effect)
How it was run: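 Compound effects are measured against 17beta-estradiol stimulation in HEK293 cells with a UAS-controlled beta-lactamase reporter for ER-alpha. Exposure lasts 18 hr at 37C; LiveBLAzer B/G FRET substrate follows for 2 hr at room temperature.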

[2] = qHTS assay to identify small molecule antagonists of the estrogen receptor alpha (ER-alpha) signaling pathway - cell viability counter screen (AID 743074; calls by dose curve;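 note: HEK293 cells carrying ER-alpha-UAS-bla reporter stimulated with 17beta-estradiol; nearly all actives have a fitted effect of over 45% in size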)
[3] = target: Estrogen receptor (Homo sapiens) (UniProt P03372); experiment: qHTS assay to identify small molecule agonists of the estrogen receptor alpha (ER-alpha) signaling pathway (AID 743075; calls by dose curve; note: potency is the fitted concentration of half-maximal effect)
[4] = target: Estrogen receptor (Homo sapiens) (UniProt P03372); experiment: qHTS assay to identify small molecule agonists of the estrogen receptor alpha (ER-alpha) signaling pathway using the BG1 cell line (AID 743079); settings: BG1Luc4E2 cells, ERE-luciferase agonist, 22 h; activation: at 70.3 µM (top of the series); note: nearly all actives have a fitted effect of over 20% in size; note: potency is the fitted concentration of half-maximal effect
[5] = qHTS assay to identify small molecule antagonists of the estrogen receptor alpha (ER-alpha) signaling pathway using the BG1 cell line (AID 743080; calls by dose curve;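 note: BG1 cells stimulated with 17beta-estradiol alongside compound; nearly all actives have a fitted effect of over 25% in size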)
How it was run: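 Quantitative HTS on the Tox21 10K library: BG1 cells with endogenous ER-alpha and ERE-luciferase reporter, 17beta-estradiol stimulation, 21.5 h compound exposure, luminescence endpoint with parallel fluorescence cytotoxicity counter-read.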

[6] = qHTS assay to identify small molecule antagonists of the estrogen receptor alpha (ER-alpha) signaling pathway using the BG1 cell line - cell viability counter screen (AID 743081);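 note: compound given together with 17beta-estradiol as the ER stimulus; nearly all actives have a fitted effect of over 45% in size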
[7] = target: Aromatase (Homo sapiens) (UniProt P11511); experiment: qHTS assay to identify aromatase inhibitors (AID 743083); note: nearly all actives have a fitted effect of over 55% in size
[8] = qHTS assay to identify aromatase inhibitors - cell viability counter screen (AID 743084);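 note: cells stimulated with testosterone during compound exposure; nearly all actives have a fitted effect of over 55% in size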
[9] = target: Aryl hydrocarbon receptor (Homo sapiens) (UniProt P35869); experiment: qHTS assay to identify small molecule that activate the aryl hydrocarbon receptor (AhR) signaling pathway (AID 743085);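 note: HG2L7.5c1 human HepG2 liver cells with stably integrated DRE-driven firefly reporter; nearly all actives have a fitted effect of over 15% in size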
How it was run: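 Cell line HG2L7.5c1 (human hepatoma, 20× DRE-luc). Plated, 5 h 37C, compound/DMSO added, 24 h 37C. CellTiter-Fluor 30 min 37C → fluorescence; then ONE-Glo 30 min RT → luminescence.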

[10] = qHTS assay to identify small molecule that activate the aryl hydrocarbon receptor (AhR) signaling pathway - cell viability counter screen (AID 743086);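 note: HepG2 liver cells carrying the AhR DRE luciferase reporter; nearly all actives have a fitted effect of over 45% in size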
How it was run: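 Cytotoxicity counter screen: CellTiter-Fluor signal (30 min, 37 C) in 4000 HepG2 cells/well carrying the DRE-luciferase reporter, following 24 h compound exposure at 37 C.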

[11] = target: Peroxisome proliferator-activated receptor gamma (Homo sapiens) (UniProt P37231); experiment: qHTS assay to identify small molecule agonists of the peroxisome proliferator-activated receptor gamma (PPARg) signaling pathway (AID 743094; active = well fitted activation curve with a large enough effect in the signal ratio in the repeat runs, not every such curve was filed as active; inconclusive = weak or mixed curves, or effect the other way; inactive = no such curve, though single readings can be large or run the other way; the % refers to the signal ratio)
How it was run: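 GeneBLAzer PPARg UAS-bla HEK293H cells were plated, rested 5 h, then exposed to compounds for 17 h at 37C. Beta-lactamase activity was read by LiveBLAzer B/G FRET substrate fluorescence after 1 h at room temperature.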

[12] = qHTS assay to identify small molecule phospholipidosis (PLD) inducers (AID 1259344; active = well fitted curve in the direction sought with a large enough effect; inconclusive = small, poorly fitted or top-dose-only effect, or another doubt; inactive = no such curve, though single readings can be large; an effect the other way counts as inactive or inconclusive)
How it was run: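 Fluorescent phospholipid staining (LipidTOX Red) measured by automated microscopy in fixed HepG2 cells after 24 h treatment; nuclei counterstained with Hoechst 33342; amiodarone as reference inducer.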

[13] = target: Nuclear receptor subfamily 1 group I member 2 (Rattus norvegicus) (UniProt Q9R1A7); experiment: Rat pregnane X receptor (rPXR) activation by small molecules, qHTS assay (AID 1346983); settings: rPXR luciferase reporter cells, One-Glo luminescence, 24 h; max activation: hits give high values; note: nearly all actives have a fitted effect of over 20% in size; note: potency is the fitted concentration of half-maximal effect
How it was run: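 Luminescent readout (One-Glo luciferase, 30 min room temperature) followed 24 hr compound treatment at 37 C of rPXR cells plated 2,000 per well and preincubated 5hr; qHTS format with compounds delivered in DMSO.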

[14] = target: Nuclear receptor subfamily 1 group I member 2 (Homo sapiens) (UniProt O75469); experiment: CYP3A4 induction through human pregnane X receptor (PXR) by small molecules, qHTS assay (AID 1346984); note: nearly all actives have a fitted effect of over 40% in size; note: potency is the fitted concentration of half-maximal effect
How it was run: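 DPX-2 HepG2 cells carrying a PXR response element and CYP3A4-promoter luciferase construct, treated with compounds 24 hr at 37C. Then P450-Glo CYP3A4 Luciferin-IPA substrate (3uM final) for 3 hr at 37C, One-Glo added, luminescence read.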

[15] = qHTS assay to identify small molecule antagonists of the thyroid receptor (TR) signaling pathway - cell viability counter screen (AID 743064); note: nearly all actives have a fitted effect of over 50% in size; note: potency is the fitted concentration of half-maximal effect
How it was run: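 Fluorescence from CellTiter-Fluor, added after 23.5 h exposure at 37 °C, reported viability of GH3.TRE-Luc cells co-treated with compound and 1 nM T3. Measured in the same wells as the luciferase TR readout.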

[16] = test system: thyroid hormone receptor (rat, GH3 cells); experiment: qHTS assay to identify small molecule agonists of the thyroid receptor (TR) signaling pathway (AID 743066; calls by dose curve)
[17] = target: Nuclear receptor subfamily 1 group I member 2 (Homo sapiens) (UniProt O75469); experiment: Human pregnane X receptor (PXR) activation by small molecules, qHTS assay (AID 1346985); note: nearly all actives have a fitted effect of over 40% in size; note: potency is the fitted concentration of half-maximal effect
How it was run: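 DPX-2 cells (HepG2 co-transfected with a PXR response element and a CYP3A4-promoter luciferase construct) were seeded at 2,000 per well, rested 5 hr at 37C, then exposed to DMSO-dissolved compounds for 24 hr. Activation was read as luciferase luminescence.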

[18] = qHTS assay to identify small molecule antagonists of the thyroid receptor (TR) signaling pathway (AID 743065); note: nearly all actives have a fitted effect of over 55% in size; note: potency is the fitted concentration of half-maximal effect
How it was run: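 Antagonism measured as loss of luciferase signal in GH3 cells stably carrying a TRE-luciferase reporter, co-treated with compound and T3 (1 nM final) for 23.5 h at 37 C. Viability was read in the same well by CellTiter-Fluor.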
% is set by controls: 0 for no effect and ±100 for the full control effect.

Sequence of Peroxisome proliferator-activated receptor gamma (Homo sapiens) (P37231 whole entry, looked up): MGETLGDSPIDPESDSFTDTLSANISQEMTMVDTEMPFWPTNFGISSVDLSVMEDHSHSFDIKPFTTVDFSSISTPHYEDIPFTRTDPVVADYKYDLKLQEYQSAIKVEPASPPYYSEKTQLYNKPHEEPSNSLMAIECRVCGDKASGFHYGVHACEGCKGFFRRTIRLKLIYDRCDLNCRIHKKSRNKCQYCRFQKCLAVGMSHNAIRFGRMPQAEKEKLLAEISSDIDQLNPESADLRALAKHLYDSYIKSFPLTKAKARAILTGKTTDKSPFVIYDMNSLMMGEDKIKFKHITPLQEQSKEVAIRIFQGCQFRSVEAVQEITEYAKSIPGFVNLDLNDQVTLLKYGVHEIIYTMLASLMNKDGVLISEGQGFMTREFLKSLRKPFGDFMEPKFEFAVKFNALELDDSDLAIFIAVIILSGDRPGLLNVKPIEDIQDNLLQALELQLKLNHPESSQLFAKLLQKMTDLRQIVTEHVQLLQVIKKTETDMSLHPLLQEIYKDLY
Sequence of Aryl hydrocarbon receptor (Homo sapiens) (P35869 whole entry, looked up): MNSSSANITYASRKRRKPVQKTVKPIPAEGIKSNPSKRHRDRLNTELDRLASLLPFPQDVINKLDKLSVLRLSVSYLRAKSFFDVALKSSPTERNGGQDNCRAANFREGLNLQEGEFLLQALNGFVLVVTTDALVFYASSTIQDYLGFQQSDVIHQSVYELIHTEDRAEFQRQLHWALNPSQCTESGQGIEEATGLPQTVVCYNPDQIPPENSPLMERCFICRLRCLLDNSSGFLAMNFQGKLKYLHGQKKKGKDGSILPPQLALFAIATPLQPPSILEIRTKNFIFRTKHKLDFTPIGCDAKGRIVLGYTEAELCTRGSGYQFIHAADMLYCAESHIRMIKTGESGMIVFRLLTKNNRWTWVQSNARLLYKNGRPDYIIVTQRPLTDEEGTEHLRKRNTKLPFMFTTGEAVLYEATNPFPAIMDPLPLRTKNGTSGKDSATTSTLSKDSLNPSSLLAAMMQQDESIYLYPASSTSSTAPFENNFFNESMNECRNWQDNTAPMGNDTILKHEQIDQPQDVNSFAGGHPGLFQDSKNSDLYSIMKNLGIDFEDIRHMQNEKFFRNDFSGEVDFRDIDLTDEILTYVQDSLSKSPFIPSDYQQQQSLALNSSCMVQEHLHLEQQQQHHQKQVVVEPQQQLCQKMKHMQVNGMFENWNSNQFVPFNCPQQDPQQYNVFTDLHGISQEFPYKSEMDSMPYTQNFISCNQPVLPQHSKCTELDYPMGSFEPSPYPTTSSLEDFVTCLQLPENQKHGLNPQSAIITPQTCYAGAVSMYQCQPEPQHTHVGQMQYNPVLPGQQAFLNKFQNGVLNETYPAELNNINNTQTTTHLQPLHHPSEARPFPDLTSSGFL
Sequence of Nuclear receptor subfamily 1 group I member 2 (Rattus norvegicus) (Q9R1A7 whole entry, looked up): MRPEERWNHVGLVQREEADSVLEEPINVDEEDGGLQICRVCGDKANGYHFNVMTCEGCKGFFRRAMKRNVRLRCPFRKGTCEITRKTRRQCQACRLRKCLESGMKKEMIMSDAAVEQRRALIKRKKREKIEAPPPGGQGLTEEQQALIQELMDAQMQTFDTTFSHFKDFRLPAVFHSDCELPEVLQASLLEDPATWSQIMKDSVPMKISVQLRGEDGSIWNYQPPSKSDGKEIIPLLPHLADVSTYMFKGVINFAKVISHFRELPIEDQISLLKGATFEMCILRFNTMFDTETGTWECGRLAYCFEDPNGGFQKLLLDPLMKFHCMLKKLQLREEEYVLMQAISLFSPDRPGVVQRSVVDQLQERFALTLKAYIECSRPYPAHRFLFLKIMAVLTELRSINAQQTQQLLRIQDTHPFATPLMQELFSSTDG
Sequence of Aromatase (Homo sapiens) (P11511 whole entry, looked up): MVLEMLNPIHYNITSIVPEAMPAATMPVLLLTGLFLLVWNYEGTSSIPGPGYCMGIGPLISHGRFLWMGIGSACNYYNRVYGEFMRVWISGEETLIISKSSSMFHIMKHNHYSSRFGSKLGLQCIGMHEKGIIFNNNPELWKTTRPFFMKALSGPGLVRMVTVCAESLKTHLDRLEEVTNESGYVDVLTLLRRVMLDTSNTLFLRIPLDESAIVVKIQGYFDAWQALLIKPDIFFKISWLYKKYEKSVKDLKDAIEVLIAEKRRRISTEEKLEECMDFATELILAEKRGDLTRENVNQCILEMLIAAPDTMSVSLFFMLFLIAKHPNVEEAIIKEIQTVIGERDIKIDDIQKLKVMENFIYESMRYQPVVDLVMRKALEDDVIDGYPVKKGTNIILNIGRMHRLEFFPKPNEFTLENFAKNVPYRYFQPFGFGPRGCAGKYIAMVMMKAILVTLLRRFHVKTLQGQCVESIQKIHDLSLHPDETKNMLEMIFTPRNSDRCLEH
Sequence of Estrogen receptor (Homo sapiens) (P03372 whole entry, looked up): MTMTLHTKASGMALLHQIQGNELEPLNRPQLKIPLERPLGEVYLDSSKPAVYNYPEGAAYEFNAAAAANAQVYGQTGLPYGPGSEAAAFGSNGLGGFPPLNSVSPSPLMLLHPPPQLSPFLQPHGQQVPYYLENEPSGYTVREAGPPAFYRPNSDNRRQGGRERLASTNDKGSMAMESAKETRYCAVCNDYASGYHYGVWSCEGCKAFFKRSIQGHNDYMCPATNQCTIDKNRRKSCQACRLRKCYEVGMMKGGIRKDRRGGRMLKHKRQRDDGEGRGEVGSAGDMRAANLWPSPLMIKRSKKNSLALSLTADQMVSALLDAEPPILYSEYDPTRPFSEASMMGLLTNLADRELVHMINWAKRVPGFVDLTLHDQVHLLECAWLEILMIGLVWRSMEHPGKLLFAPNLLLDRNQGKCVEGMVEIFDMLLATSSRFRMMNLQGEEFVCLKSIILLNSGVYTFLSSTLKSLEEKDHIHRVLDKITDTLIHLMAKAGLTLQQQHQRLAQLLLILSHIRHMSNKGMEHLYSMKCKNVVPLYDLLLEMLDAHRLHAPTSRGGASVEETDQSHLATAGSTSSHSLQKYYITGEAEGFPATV

O=C(COc1ccc(Cl)cc1)OCCNC12CC3CC(CC(C3)C1)C2
inactive: Potency [1] | Potency [2] | Potency [3] | Potency [4] | Potency [5] | Potency [6] | Potency [7] | Potency [8] | Potency [9] | Potency [10] | Potency [11] | Potency [12] | max activation [13] -5.06% | Potency [14]

COC(=O)CCC[N+](C)(C)C
inactive: Potency [15] | Potency [2] | Potency [6] | Potency [7] | Potency [8] | Potency [9] | Potency [10] | Potency [11] | Potency [12] | max activation [13] -0.156% | Potency [14]

CC[C@@H]1/C=C(\C)C[C@H](C)C[C@H](OC)[C@H]2O[C@@](O)(C(=O)C(=O)N3CCCC[C@H]3C(=O)O[C@H](/C(C)=C/[C@@H]3CC[C@@H](Cl)[C@H](OC)C3)[C@H](C)[C@@H](O)CC1=O)[C@H](C)C[C@@H]2OC
inactive: Potency [16] | Potency [2] | Potency [6] | Potency [7] | Potency [8] | Potency [9] | Potency [10] | Potency [11] | Potency [12] | max activation [13] -6.11% | Potency [17]

COCC(=O)Nc1cc(Sc2ccccc2)ccc1N=C(NC(=O)OC)NC(=O)OC
active: Potency [18] 23.7 µM
inactive: Potency [16] | Potency [1] | Potency [2] | Potency [3] | Potency [4] | Potency [5] | Potency [6] | Potency [7] | Potency [8] | Potency [10] | Potency [11] | Potency [12] | max activation [13] 86.6% | Potency [17]

NC(=O)Oc1ccc(Cc2ccccc2)cc1
inactive: Potency [15] | Potency [18] | Potency [16] | Potency [1] | Potency [2] | Potency [6] | Potency [7] | Potency [8] | Potency [9] | Potency [10] | Potency [11] | Potency [12] | max activation [13] -0.809% | Potency [17]
active: Potency [3] 26.8 µM [activator] | Potency [4] 21.1 µM

CC(CN1c2ccccc2Sc2cccnc21)N(C)C (stereo unspecified)
inactive: Potency [16] | Potency [1] | Potency [2] | Potency [4] | Potency [5] | Potency [6] | Potency [7] | Potency [8] | Potency [9] | Potency [10] | Potency [11] | Potency [12] | max activation [13] -2.44%
active: Potency [14] 3.98 µM

CC(C)C(=O)OCC(=O)[C@@]12O[C@H](C3CCCCC3)O[C@@H]1C[C@H]1[C@@H]3CCC4=CC(=O)C=C[C@]4(C)[C@H]3[C@@H](O)C[C@@]12C
inactive: Potency [16] | Potency [2] | Potency [3] | Potency [6] | Potency [7] | Potency [8] | Potency [9] | Potency [10] | Potency [11] | Potency [12]
active: Potency [15] 18.8 µM | Potency [18] 10.6 µM | Potency [1] 21.3 µM [inconclusive] | Potency [13] 7.94 µM | Potency [17] 631 nM
